Reference: the supplement of paper PMC8269313

Tested on: 4T1
Experiment: % inhibition of 4T1 cell number vs DMSO control; higher = stronger growth inhibition
Settings: 1 µM, 3 days
Outline: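 In 96-well imaging plates whose edge wells went unused, 3000 4T1-H2B-GFP mouse breast cancer cells per well were seeded in 2% FBS medium onto plastic, denuded lung matrix, mCAF1 fibroblast-derived matrix, Matrigel (15 μg/mL) or 0.2% gelatin. Sixteen hours on, kinase inhibitors went in at 1 μM final for 3 days before formalin fixation, DAPI staining and imaging on an INCell Analyzer 2200. Counting of GFP-positive nuclei gave cell numbers, from which percent inhibition relative to control was derived.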

[1] = substrate: lung fibroblast-derived matrix
[2] = substrate: mCAF1 fibroblast-derived matrix

## COc1cc2c(cc1OC)-c1[nH]nc(Nc3cccc(F)c3)c1C2 [PDGF Receptor Tyrosine Kinase Inhibitor IV]
substrate: Matrigel
  % inhibition of 4T1 cell number: 94.6%
substrate: gelatin
  % inhibition of 4T1 cell number: 84.5%
[1]
  % inhibition of 4T1 cell number: -13.5%
[2]
  % inhibition of 4T1 cell number: 89.7%
substrate: plastic
  % inhibition of 4T1 cell number: 74.7%

## c1cc(-c2cnn3cc(-c4ccc(OCCN5CCCCC5)cc4)cnc23)ccn1 [AMPK Inhibitor, Compound C]
substrate: Matrigel
  % inhibition of 4T1 cell number: 49.6%
substrate: gelatin
  % inhibition of 4T1 cell number: 27.5%
[1]
  % inhibition of 4T1 cell number: 12.9%
[2]
  % inhibition of 4T1 cell number: 7.87%
substrate: plastic
  % inhibition of 4T1 cell number: 52.8%

## CCCCCCOC(=O)[C@]1(O)C[C@@H]2O[C@@]1(C)n1c3ccccc3c3c4c(c5c6ccccc6n2c5c31)C(=O)NC4
substrate: Matrigel
  % inhibition of 4T1 cell number: -41.8%
substrate: gelatin
  % inhibition of 4T1 cell number: -0.139%
[1]
  % inhibition of 4T1 cell number: -8.63%
[2]
  % inhibition of 4T1 cell number: 13.5%
substrate: plastic
  % inhibition of 4T1 cell number: -74.7%

## Oc1ccc(-c2nc(-c3ccc(F)cc3)c(-c3ccncc3)[nH]2)cc1
substrate: Matrigel
  % inhibition of 4T1 cell number: 19.2%
substrate: gelatin
  % inhibition of 4T1 cell number: 56%
[1]
  % inhibition of 4T1 cell number: -2.55%
[2]
  % inhibition of 4T1 cell number: 38.9%
substrate: plastic
  % inhibition of 4T1 cell number: 30.1%

## CC[n+]1c(/C=C/N(C)c2ccccc2)n(-c2ccccc2)c2ccc(-c3nc4ccccc4s3)cc21 [Akt Inhibitor IV]
substrate: Matrigel
  % inhibition of 4T1 cell number: 53.2%
substrate: gelatin
  % inhibition of 4T1 cell number: 56.7%
[1]
  % inhibition of 4T1 cell number: -4.76%
[2]
  % inhibition of 4T1 cell number: 92.1%
substrate: plastic
  % inhibition of 4T1 cell number: 78.2%

## O=C1NC(=O)c2c1c1c3ccccc3[nH]c1n1cncc21 [Isogranulatimide]
substrate: Matrigel
  % inhibition of 4T1 cell number: -41.6%
substrate: gelatin
  % inhibition of 4T1 cell number: -25.6%
[1]
  % inhibition of 4T1 cell number: -7.38%
[2]
  % inhibition of 4T1 cell number: 9.11%
substrate: plastic
  % inhibition of 4T1 cell number: -78.2%

## O=C(O)C=Cc1cc(Br)c(Br)c(Br)c1Br [Casein Kinase II Inhibitor III, TBCA]
substrate: Matrigel
  % inhibition of 4T1 cell number: 33.8%
substrate: gelatin
  % inhibition of 4T1 cell number: 27.7%
[1]
  % inhibition of 4T1 cell number: 2.78%
[2]
  % inhibition of 4T1 cell number: 2.33%
substrate: plastic
  % inhibition of 4T1 cell number: 40.6%

## COc1cccc(-c2cc(=O)c3ccccc3o2)c1N
substrate: Matrigel
  % inhibition of 4T1 cell number: -3.15%
substrate: gelatin
  % inhibition of 4T1 cell number: -1.31%
[1]
  % inhibition of 4T1 cell number: -10.2%
[2]
  % inhibition of 4T1 cell number: 25.7%
substrate: plastic
  % inhibition of 4T1 cell number: -41.4%

## NCCNc1ncc(C(N)=O)c(Nc2cccc(C(F)(F)F)c2)n1 [Syk Inhibitor II]
substrate: Matrigel
  % inhibition of 4T1 cell number: -0.528%
substrate: gelatin
  % inhibition of 4T1 cell number: -84.2%
[1]
  % inhibition of 4T1 cell number: -1.24%
[2]
  % inhibition of 4T1 cell number: -23.5%
substrate: plastic
  % inhibition of 4T1 cell number: -12.4%

## N#Cc1c(C2CCNCC2)cc(-c2c(O)cccc2OCC2CC2)nc1N [IKK-2 Inhibitor VIII]
substrate: Matrigel
  % inhibition of 4T1 cell number: -23.5%
substrate: gelatin
  % inhibition of 4T1 cell number: -17.9%
[1]
  % inhibition of 4T1 cell number: -4.53%
[2]
  % inhibition of 4T1 cell number: 9.43%
substrate: plastic
  % inhibition of 4T1 cell number: -39.2%
